The record followed here is PubChem BioAssay AID1443 (Sanford-Burnham Center for Chemical Genomics, 2008).

The structures appear in SMILES notation. Hit rate of the full screen: of about 220,000 compounds, about 880 (0.4%) were called active. The sample holds actives, similar compounds and a random draw of the others, so the mix is not that of the screen. Values without a mark were called inactive.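 Rule for the calls: active = cell killing above 50% in the first pass at 4 µM, then a duplicate retest at 5 µM averaging 50% or more; inactive = the rest.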

The assay can be described thus: compounds killing PPC-1 cancer cells with TRAIL present, primary screen, TRAIL potentiator project, ATPLite luminescence, uHTS (AID 1443).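 Note: plate controls were cells with TRAIL plus DMSO for no effect and medium-only wells lacking cells for full effect.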 The settings on record: PPC-1 cells + TRAIL, ATPLite viability luminescence, stronger effect = higher value; at 4 µM unless noted.
Regarding `CC1(C)COC(c2cccn2Cc2ccccc2Cl)=N1`, the cell killing (% activity) was 3.7%.
In the case of `O=C(c1cn(-c2ccccc2)nc1-c1cc2ccccc2oc1=O)N1CCOCC1` it was 28.2%; in that of `Cc1ccnc(NC(=O)c2ccoc2C)c1`, 0%; in that of `Cc1nc2cc(NC(=O)NC3CC3)ccc2n1C`, 14.9%.
In the case of `Cn1c(=NC(=O)CSCC(=O)N2CCOCC2)sc2ccccc21` it was 11.5%.
For the compound `COc1ccc(OC)c(NC(=O)N[C@H](Cc2ccccc2)C(=O)NN)c1`, the cell killing (% activity) was -4.7%.
In the case of `COc1ccc(-c2ccnc(SCC(=O)N3CCOCC3)n2)cc1` it was 20.6%; in that of `CC(=O)c1ccc(NC(=O)C2CC(=O)Nc3nc4ccccc4n32)cc1` (stereo not given), 27.4%; in that of `CC[C@@H](C)[C@@H](C(=O)N1CCN(C(=O)OC(C)(C)C)CC1)n1cc(CCC(=O)O)nn1`, 19%.
In the case of `CCCc1cc(=O)[nH]c(SCC(=O)N2CCN(S(=O)(=O)c3ccc(C)cc3C)CC2)n1` it was -8.7%.
On to `CC(C)(O)C#Cc1ncc(C(F)(F)F)cc1Cl`, for which the cell killing (% activity) is 3.1%.
In the case of `CCOC(=O)C1=C(c2ccc(OC)cc2)C(=O)c2ccccc2C1=O` it was 23.5%; in that of `OCCCNc1nccc(-c2cc(Nc3cccc(Cl)c3)ncn2)n1`, 80.9% (active).
In the case of `CCOC(=O)N1CCN(CC(=O)Nc2cc(C)nn2-c2nc3ccccc3s2)CC1` it was -8.9%.
With `Cc1nc(-c2ccc(Cl)cc2)sc1C(=O)CBr` the figure was 11.1%.
Turning to `Brc1ccc2nc(N3CCCC3)sc2c1`, the cell killing (% activity) is -2.5%.
On to `CCOC(=O)CSc1nnc(-c2ccc([N+](=O)[O-])cc2)o1`, for which the cell killing (% activity) is 7.7%.
In the case of `Cc1ccc(-n2[nH]c(C)c(/C=N/NC(=O)c3cccc([N+](=O)[O-])c3)c2=O)cc1C` it was 60.3% (active); in that of `Cc1n[nH]c(=O)nc1N/N=C/c1cccs1`, 12.1%; in that of `O=C(NCCCN1CCN(c2ccc(F)cc2)CC1)Nc1ccc([N+](=O)[O-])cc1`, -6.5%.
In the case of `Cn1cnc([N+](=O)[O-])c1Sc1n[nH]c(N)n1` it was -16.4%; in that of `COc1cc(C2C(N3C(=O)c4ccccc4C3=O)C(=O)N2c2ccc(C)c(C)c2)cc(OC)c1OC` (stereo not given), 0.4%.
In the case of `Cc1ccc(NS(=O)(=O)c2ccc(N/N=C/c3ccccc3OCC(=O)O)c([N+](=O)[O-])c2)c(C)c1` it was -2.4%; in that of `Clc1ccc2nc(-c3ccccc3)nc(C(Cl)Cl)c2c1`, 79.2% [at 5 µM] (active); in that of `Cc1ccc(C(=O)NNc2ncnc3ccccc23)cc1`, 35.9%.
For the compound `O=c1c(-c2ccccc2)cnc2n1CCS2`, the cell killing (% activity) is -3.9%.
`O=C(c1ccc(F)cc1)n1c(=S)nc2ccccn21`: the cell killing (% activity) was 81.3% [at 5 µM] (active).
With `CC(C(=O)Nc1ccc(F)c(F)c1F)N1CCCCCC1` (stereo not given) the figure was 30.5%; with `COc1cccc(C(=O)n2ccc(-c3cccs3)n2)c1`, -11.4%; with `CC1CC(=S)Nc2ccccc2N1Cc1ccccc1` (stereo not given), 16%.
For the compound `Cc1cc(C)c2nc(NC(=O)c3ccc4c(c3)OCO4)sc2c1`, the cell killing (% activity) was 4.5%.
For `Cc1cc(NC(=O)CN2CCCC(C)C2)n(-c2nc3ccccc3s2)n1` (stereo not given), the cell killing (% activity) is -3.9%.
With `NS(=O)(=O)c1cccnc1Nc1cccc(Cl)c1` the figure was 23%; with `COc1ccc(-c2noc(-c3ccc(C)cc3)n2)cc1`, 25.4%.
With `COc1ccc2cc(-c3[nH]ncc3CNCCn3nc(C)cc3C)ccc2c1` the figure was 0.6%; with `Cc1nc2cc(NC(=O)Nc3cccc(F)c3)ccc2n1C`, 54.1% [at 5 µM] (active); with `CCOC(=O)c1sc2nc(C)nc(Nc3ccc(OC)c(OC)c3)c2c1C`, -11.6%.
With `O=C(Nc1n[nH]c(C(F)(F)F)n1)c1cccs1` the figure was 2.7%; with `CCOc1ccc(-c2ccc(SCC(=O)N3CCOCC3)nn2)cc1`, 56.9% [at 5 µM] (active); with `CCOc1ccc(CN2CCN(Cc3ccon3)CC2CCO)cc1` (stereo not given), 8.1%.
Regarding `O=C(Oc1ccc(-c2nc(-c3ccccn3)no2)cc1)c1ccccc1`, the cell killing (% activity) was 54.2% [at 5 µM] (active).
In the case of `COc1ccc(-c2cn3cccnc3n2)cc1` it was 13.9%.
In the case of `Clc1ccc(-c2cc(-c3ccccn3)on2)c(Cl)c1` it was 88% [at 5 µM] (active); in that of `COc1cccc(CNC(=O)CCC2CCCN(C(=O)c3cc(C)[nH]n3)C2)c1` (stereo not given), 12.1%; in that of `N#C/C(=C\C1=C(N2CCOCC2)C(=C\c2ccccc2)/CC1)C(=O)Nc1ccccc1F`, 3.4%.
With `CS(=O)(=O)N(CC(=O)N/N=C/c1ccccn1)c1ccc(Oc2ccccc2)cc1` the figure was 2.8%; with `CCOC(=O)c1c(/N=C/C2C(=O)CC(C)(C)CC2=O)sc(C)c1C`, 14.1%; with `COC(=O)c1ccc(COc2cc([N+](=O)[O-])cc3cccnc23)cc1`, -4.2%.
On to `Cc1ccnc(NC(=O)Cn2ccc([N+](=O)[O-])n2)c1`, for which the cell killing (% activity) is -4.4%.
With `Cc1cc(-n2cnc(-c3cn(C)nc3C)n2)no1` the figure was -10.4%.
